Legend:
Test in all cases: PBM binding z-score (relative to random genomic background probes); higher = stronger binding; sequences stand for … in GC…GCGATTGACAGCGTAGAATGAAGG
[1] = system: FXR:RXRa (NR concentration 270 nM, RXRa partner concentration 90 nM)
How it was run: (§1)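 Probes were double-stranded and carried 34-nt variable regions with direct-repeat seeds, single-nucleotide variants, half-site ablations and random human genomic background sequences, printed on custom Agilent 4×180K protein-binding microarrays. Arrays were incubated 1 h with ligand-free nuclear receptor dimers in PBS pH 7.4, 2% milk, 0.02% Triton X-100, 1 mM DTT, 0.2 mg/mL BSA and 0.4 mg/ml salmon testes DNA. Antibodies against each partner (one per run) detected binding, and scanned fluorescence was regression-normalized. Binding z-scores use the random background probes as reference.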

[2] = system: LXRa:RXRa (NR concentration 270 nM, RXRa partner concentration 90 nM)
How it was run: as §1

[3] = system: LXRa homodimer (NR concentration 270 nM)
How it was run: as §1

[4] = system: LXRb:RXRa (NR concentration 270 nM, RXRa partner concentration 90 nM)
How it was run: as §1

[5] = system: LXRb homodimer (NR concentration 270 nM)
How it was run: as §1

[6] = system: PPARa:RXRa (NR concentration 270 nM, RXRa partner concentration 90 nM)
How it was run: as §1

[7] = system: PPARg:RXRa (NR concentration 180 nM, RXRa partner concentration 90 nM)
How it was run: as §1

[8] = system: PPARg:RXRa 270nM:90nM, anti-RXR (NR concentration 270 nM, RXRa partner concentration 90 nM)
How it was run: as §1

[9] = system: PPARg:RXRa 30nM:10nM, anti-RXR (NR concentration 30 nM, RXRa partner concentration 10 nM)
How it was run: as §1

[10] = system: PPARg:RXRa 90nM:30nM, anti-RXR (NR concentration 90 nM, RXRa partner concentration 30 nM)
How it was run: as §1

Sequence | PBM binding z-score [1] | PBM binding z-score [2] | PBM binding z-score [3] | PBM binding z-score [4] | PBM binding z-score [5] | PBM binding z-score [6] | PBM binding z-score [7] | PBM binding z-score [8] | PBM binding z-score [9] | PBM binding z-score [10]
AGAATGAGGTTATTAAGATCAGAGAATTGCGGTC | 1.56 | 1.62 | 0.0516 | 1.19 | 0.109 | 2.71 | 1.59 | 1.75 | 0.553 | 1.22
GCATATAGGTAATACAAGTTGAAAGTCCGATTGT | 0.281 | 0.793 | -0.112 | 0.0778 | -0.33 | 1 | 1.05 | 0.484 | -0.0817 | 0.166
AACTCTAGGTAAGACTCAGTTCAGTGAAGAACGC | -0.314 | -0.0738 | 0.141 | -0.191 | -0.311 | 0.00216 | 0.00417 | -0.304 | -0.237 | -0.258
TCTTGTAGATCAAACGTTAAGAAAGCCGAAGCCT | 0.211 | 0.363 | -0.0781 | 0.18 | -0.0447 | 0.988 | 0.748 | 3.17 | 3.27 | 3.48
TTACCAAGGTGCAAGGTCGTTGATGCACGCCTTG | 0.786 | 1.16 | 0.129 | 0.668 | -0.474 | 2.06 | 2.28 | 3.87 | 1.91 | 3.42
CCGACTGGGGCAGAAAGGTTACTATACCATCCGG | -0.369 | -0.0108 | -0.29 | 0.722 | -1.04 | 1.5 | 1.63 | 2.14 | 0.485 | 1.52
TCTAGCAGGCCAGAGGGGCACTCAAGAGGTACGG | -0.239 | -0.393 | -0.689 | -0.334 | -0.644 | 0.22 | 0.662 | 1.41 | 1.64 | 1.51
CGAACTAGGTCATCCAGGACAGTGACTACATTGA | 4.72 | 2.67 | 0.428 | 1.91 | -0.136 | 4.84 | 7.74 | 6.43 | 3.94 | 6.21
ATATGTAGGTTACATCCGGGTCAATCAGGCTATG | 2.56 | 4.37 | 1.05 | 2.91 | 0.748 | 4.39 | 5.98 | 5.29 | 2.62 | 4.47
CCTACTGGGCCAAACGTCATTGATTCCAATGCTC | -0.411 | -0.228 | -0.236 | -0.0474 | -0.218 | 2.31 | 4.96 | 6.47 | 5.56 | 6.79
TATAGTTGGTCACGGAGGTCACACACGACGGGTA | 3.47 | 3.92 | 3.29 | 3.47 | 1.25 | 4.09 | 4.49 | 3.8 | 1.92 | 3.19
ACTATTAGTTGACTTCGGGCAACCGATACGACGC | 0.0947 | 0.0355 | 0.567 | 0.0208 | 0.752 | -0.237 | 0.757 | 0.358 | 0.0391 | 0.162
AGTCAAAGTTCACTAGGTAACGCAAGATTCAGCT | 5.26 | 4.86 | 2.69 | 2.93 | 0.956 | 4.83 | 7.22 | 6.82 | 3.62 | 6.03
TCATACAGGTAATACAGGTGAAAGTCGGCATCTA | 0.813 | 1.42 | 0.615 | 1.31 | 0.285 | 1.88 | 0.982 | 2.34 | 3.85 | 3.1
CCTTACGGGTCACGAGGTTCTAGCACGACGAGCG | 6.53 | 4.22 | -0.19 | 3.53 | 0.0881 | 5.66 | 6.59 | 6.31 | 3.2 | 5.36
TTACCGAGGTGAGCTGAGGTCGTTGATCCAACTC | 1.71 | 1.73 | -0.575 | 1.16 | -0.881 | 2.03 | 0.345 | 0.915 | -0.318 | 0.221
CCTAGTGGGTCAAGGTCACACACGCTATAGGTAC | 5.66 | 4.37 | 1.16 | 3.95 | 0.411 | 5.54 | 8.69 | 7.42 | 5.3 | 6.95
TCTAGTTGGACACGGAGGTCACACACGACGGGTA | 2.81 | 2.85 | 2.1 | 2.85 | 0.421 | 3.68 | 2.46 | 3.05 | 3.26 | 2.88
TTAGCAAGGTGAGCTGAGGTCGTTGATCCAACTC | 0.796 | 1.32 | -0.635 | 0.393 | -0.992 | 1.72 | -0.0318 | 0.607 | -0.48 | 0.182
CATACAGGGCCAGCTAGGCCAGAGTAGGGACGGC | -0.56 | -0.822 | -0.918 | -1.15 | -0.413 | -0.817 | 0.311 | -0.829 | -0.392 | -1
CGTCCAAGGTGAAAGGTCAGTGAAGAGATGACGG | 4.63 | 4.11 | 0.846 | 3.61 | -0.321 | 6.01 | 9.57 | 8.09 | 7.25 | 8.46
CGTCCAAAGTCAGCAGGTCAGTGAAAGCGACGTG | 0.237 | 0.521 | 0.0163 | 0.578 | -0.765 | 1.24 | -0.0107 | 0.0351 | -0.634 | -0.432
CTCGAAAGGTCGTTTGAGGTGAGTATACGGATAA | 6.16 | 4.77 | 0.74 | 3.96 | 1.09 | 4.99 | 2.46 | 3.47 | 1.38 | 2.14
TTACCAATGTGAAAGGTCGTTGATGCACGCCTTG | 1.7 | 2.12 | 0.874 | 1.91 | 0.227 | 3.26 | 4.36 | 5.96 | 3.68 | 6.14
TCGAGTAGGTTACCAATGTGGCATTCAGCTTTCT | 0.261 | 1.41 | -0.667 | 0.671 | 0.104 | 0.803 | 0.268 | 1.09 | 0.936 | 1.08

From the supplement of paper PMC6555819
